Holding throughout (conditions): incubation time: 27 h, anaerobic, 37 °C
Assay [1] relates to Escherichia coli IAI1. Kind of assay: growth (OD595) fold change vs plate DMSO controls (fold change (ratio)); higher = more growth. The method in brief: (§1)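 The reported measure is growth: the fold change against the median of DMSO controls on the plate. Absorbance at 595 nm from anaerobic 96-well mGAM cultures grown for 27 h at 37 °C was blank-subtracted, corrected for background with 20 µM compound solutions in water, and converted to OD with a calibration factor of 5. Fold changes above 1.5 appear as NA, and values are the mean of 2 biological replicates.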

The test system of assay [2] is Klebsiella aerogenes DSM 30053. The description is as above. The procedure, abridged: as §1
Assay [3] has as its system Ruminococcus gnavus DSM 108212. The assay is described as above. The procedure, abridged: as §1
Assay [4] relates to Klebsiella aerogenes DSM 30053. Kind of assay: fold change of Histamine concentration vs plate DMSO controls (fold change (ratio)); higher = more amine produced, active = hit call of the paper (significant change in both replicates, either direction). The procedure, abridged: (§2)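 Extracts of whole anaerobic mGAM cultures were analysed for amines by LC–triple-quadrupole MS with dynamic MRM and external calibration curves, with drift corrected within batch. Four gut strains were grown at 37 °C for 27 h in 80 µL wells with compounds at 20 µM final, sweeteners at 50 µM final. Each value expresses fold change over plate DMSO controls. The average of 2 biological replicates is shown.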

For assay [5], the system named is Ruminococcus gnavus DSM 108212. Kind of assay: fold change of Tryptamine concentration vs plate DMSO controls (fold change (ratio)); higher = more amine produced, active = hit call of the paper (significant change in both replicates, either direction). The method in brief: as §2
For assay [6], the system named is Escherichia coli IAI1. Kind of assay: fold change of Putrescine concentration vs plate DMSO controls (fold change (ratio)); higher = more amine produced, active = hit call of the paper (significant change in both replicates, either direction). The method in brief:
as §2

Assay [7] relates to Klebsiella aerogenes DSM 30053. The description is as above. The procedure, abridged:
as §2

Assay [8] has as its system Escherichia coli IAI1. In words: fold change of Cadaverine concentration vs plate DMSO controls (fold change (ratio)); higher = more amine produced, active = hit call of the paper (significant change in both replicates, either direction). The method in brief: as §2
Assay [9] relates to Klebsiella aerogenes DSM 30053. Described as above. The procedure, abridged:
as §2

Assay [10] deals with Ruminococcus gnavus DSM 108212. Kind of assay: fold change of 2-Phenylethylamine concentration vs plate DMSO controls (fold change (ratio)); higher = more amine produced, active = hit call of the paper (significant change in both replicates, either direction). The method in brief: as §2
For assay [11], the system named is Clostridium sporogenes DSM 1664. In words: growth (OD595) fold change vs plate DMSO controls (fold change (ratio)); higher = more growth. The method in brief: as §1
For assay [12] the test system is unchanged. In words: fold change of Tryptamine concentration vs plate DMSO controls (fold change (ratio)); higher = more amine produced, active = hit call of the paper (significant change in both replicates, either direction). The procedure, abridged: as §2

The values that follow come from the supplement of paper PMC12494721.

SMILES strings stand for the structures. Structures can show the parent of a compound that is named as a salt.

In the case of `O=C(O)c1cn(C2CC2)c2cc(N3CCNCC3)c(F)cc2c1=O` [Ciprofloxacin hydrochloride monohydrate] (20 µM), the growth in the assay with Escherichia coli IAI1 [1] is 0; in assay [2], 0; in assay [3] it was 0.342. The “fold change of Histamine concentration” value in assay [4] is 0.0661 (active). The “fold change of Tryptamine concentration” value in assay [5] is 0.796 (inactive). The “fold change of Putrescine concentration” value with Escherichia coli IAI1 [6] is 0.53 (inactive); in assay [7], 0.573 (inactive). Further, the “fold change of Cadaverine concentration” value with Escherichia coli IAI1 [8] is 0.176 (active); in assay [9], 0.938 (inactive). Besides, the “fold change of 2-Phenylethylamine concentration” value in [10] is 0.863 (inactive).
In the case of `O=C1C(CC[S+]([O-])c2ccccc2)C(=O)N(c2ccccc2)N1c1ccccc1` (stereo unspecified) [Sulfinpyrazone] (20 µM), the growth in the assay on Escherichia coli IAI1 [1] is 0.972; in assay [2] it was 1.04; in [3], 1.06. The “fold change of Histamine concentration” value in assay [4] was 0.959 (inactive). The “fold change of Tryptamine concentration” value in assay [5] was 0.904 (inactive). The “fold change of Putrescine concentration” value in the assay with Escherichia coli IAI1 [6] is 0.978 (inactive); in [7], 1.04 (inactive). In addition, the results for the “fold change of Cadaverine concentration” value (with Escherichia coli IAI1 [8]; in assay [9]) were 0.991 (inactive) and 1.01 (inactive), respectively. Further, in [10], the “fold change of 2-Phenylethylamine concentration” value is 0.887 (inactive).
`CCCCCCCCNC(C)C(O)c1ccc(SC(C)C)cc1` (stereo unspecified) [Suloctidil] (20 µM): the values for the growth (in assay [11]; in the assay on Escherichia coli IAI1 [1]; in assay [2]) were 1.12, 1.08 and 1.06, respectively. Also, the “fold change of Histamine concentration” value in assay [4] is 0.987 (inactive). Further, the “fold change of Tryptamine concentration” value in [12] is 0.983 (inactive); in assay [5] it was 0.729 (active). For the same molecule, the “fold change of Putrescine concentration” value with Escherichia coli IAI1 [6] was 1.03 (inactive); in assay [7] it was 0.977 (inactive). Also, the “fold change of Cadaverine concentration” value in the assay on Escherichia coli IAI1 [8] is 0.983 (inactive); in [9] it was 0.996 (inactive). Also, in assay [10], the “fold change of 2-Phenylethylamine concentration” value is 0.785 (active).
As to `CN1[C@@H]2CC[C@H]1CC(OC(=O)C(O)c1ccccc1)C2` (mixture of isomers) [(R,S) Homatropine hydrobromide] (20 µM), the “fold change of Histamine concentration” value in [4] was 0.867 (inactive). For the same molecule, the entries for the “fold change of Tryptamine concentration” value in assay [12] and in assay [5] were 1 (inactive) and 0.99 (inactive), respectively. For the same molecule, the “fold change of Putrescine concentration” value (in the assay on Escherichia coli IAI1 [6]; in assay [7]) was 0.995 (inactive) each time. The “fold change of Cadaverine concentration” value (in the assay on Escherichia coli IAI1 [8]; in assay [9]) was 1.02 (inactive) each time. The “fold change of 2-Phenylethylamine concentration” value in [10] was 1.01 (inactive).
`C[C@H]1[C@H](NC(=O)/C(=N\OC(C)(C)C(=O)O)c2csc(N)n2)C(=O)N1S(=O)(=O)O` [Aztreonam] (20 µM): the growth with Escherichia coli IAI1 [1] was determined as 1.04; in [2], 0.662; in assay [3], 1.04. Further, the “fold change of Histamine concentration” value in assay [4] is 0.865 (inactive). The “fold change of Tryptamine concentration” value in [5] is 1.05 (inactive). Also, the entries for the “fold change of Putrescine concentration” value (with Escherichia coli IAI1 [6]; in assay [7]) were 0.86 (inactive) and 1.13 (inactive), respectively. The “fold change of Cadaverine concentration” value in the assay with Escherichia coli IAI1 [8] was 1.03 (inactive); in assay [9], 1.06 (inactive). Further, in [10], the “fold change of 2-Phenylethylamine concentration” value was 1.04 (inactive).
As for `O=C(O)[C@H]1/C(=C/CO)O[C@@H]2CC(=O)N21` [Clavulanate potassium salt] (20 µM), the growth was determined as 0.883 in [11], 1.01 in the assay with Escherichia coli IAI1 [1] and 0.977 in assay [2]. Also, the “fold change of Histamine concentration” value in [4] was 1.02 (inactive). Further, the “fold change of Tryptamine concentration” value in assay [12] was 1.01 (inactive); in assay [5], 0.997 (inactive). The “fold change of Putrescine concentration” value in the assay on Escherichia coli IAI1 [6] is 0.96 (inactive); in assay [7], 1 (inactive). The “fold change of Cadaverine concentration” value in the assay on Escherichia coli IAI1 [8] is 1.05 (inactive); in [9], 0.998 (inactive). Besides, the “fold change of 2-Phenylethylamine concentration” value in assay [10] was 1.02 (inactive).
With `Clc1ccc(Nc2nnc(Cc3ccncc3)c3ccccc23)cc1` [Vatalanib] (20 µM), the growth in assay [11] is 1.06; with Escherichia coli IAI1 [1], 1.19; in assay [2], 1.08. Further, in [4], the “fold change of Histamine concentration” value is 0.91 (inactive). Besides, the “fold change of Tryptamine concentration” value in assay [12] is 1.12 (inactive); in assay [5], 1.02 (inactive). In addition, the “fold change of Putrescine concentration” value was 1.17 (inactive) with Escherichia coli IAI1 [6] and 0.942 (inactive) in [7]. The figures for the “fold change of Cadaverine concentration” value (in the assay with Escherichia coli IAI1 [8]; in assay [9]) were 0.945 (inactive) and 1.02 (inactive), respectively. For the same molecule, the “fold change of 2-Phenylethylamine concentration” value in [10] is 1.01 (inactive).
On to `CO/N=C(\C(=O)N[C@@H]1C(=O)N2C(C(=O)O)=C(C[N+]3(C)CCCC3)CS[C@H]12)c1csc(N)n1` [Cefepime hydrochloride] (20 µM), for which the growth was found to be 0 with Escherichia coli IAI1 [1], 0.484 in [2] and 0 in assay [3]. Further, the “fold change of Histamine concentration” value in [4] is 0.119 (active). Also, in assay [5], the “fold change of Tryptamine concentration” value is 0.0466 (active). For the same molecule, the “fold change of Putrescine concentration” value with Escherichia coli IAI1 [6] is 0.285 (active); in [7], 0.361 (active). The “fold change of Cadaverine concentration” value with Escherichia coli IAI1 [8] was 0.884 (inactive); in assay [9], 1.11 (inactive). Also, the “fold change of 2-Phenylethylamine concentration” value in assay [10] was 0.0523 (active).
As to `Nc1nc2c(ncn2COCCO)c(=O)[nH]1` [Acyclovir] (20 µM), the figures for the growth (in the assay on Escherichia coli IAI1 [1]; in [2]; in [3]) were 1.05, 1 and 1.42, respectively. Besides, the “fold change of Histamine concentration” value in assay [4] was 1.02 (inactive). In addition, in assay [5], the “fold change of Tryptamine concentration” value was 1.15 (inactive). The figures for the “fold change of Putrescine concentration” value (with Escherichia coli IAI1 [6]; in assay [7]) were 1.03 (inactive) and 0.983 (inactive), respectively. The “fold change of Cadaverine concentration” value with Escherichia coli IAI1 [8] is 1 (inactive); in assay [9], 1.05 (inactive). Moreover, in assay [10], the “fold change of 2-Phenylethylamine concentration” value was 1.15 (inactive).
On to `C[C@H](CS)C(=O)N1CCC[C@H]1C(=O)O` [Captopril] (20 µM), for which the values for the growth (in the assay with Escherichia coli IAI1 [1]; in assay [2]; in assay [3]) were 0.976, 1 and 0.851, respectively. In addition, the “fold change of Histamine concentration” value in assay [4] was 1.01 (inactive). Moreover, in assay [5], the “fold change of Tryptamine concentration” value is 1.04 (inactive). Further, the “fold change of Putrescine concentration” value in the assay with Escherichia coli IAI1 [6] is 0.963 (inactive); in assay [7] it was 1 (inactive). Further, the “fold change of Cadaverine concentration” value was 1.01 (inactive) in the assay on Escherichia coli IAI1 [8] and 1 (inactive) in [9]. Further, the “fold change of 2-Phenylethylamine concentration” value in assay [10] was 1.04 (inactive).
